Experimental data taken from PubChem BioAssay (Tox21).
Where “and” joins values, the source holds several entries; their conditions need not be identical. Equal entries are not always repeated. Results filed as inconclusive are left out. Entries that show only a call come without a potency. A structure can be active in one record and inactive in another. Calls of active or inactive are those of the source. The call rests on the fitted dose curve; in most records, active means well fitted activation curve with a large enough effect in the signal ratio in the repeat runs (not every such curve was filed as active); inconclusive means weak or mixed curves; inactive means flat fitted curve, though single readings scatter; the % refers to the signal ratio.

assay: qHTS assay to identify small molecule agonists of H2AX (AID 1224845); conditions: CHO-K1 phospho-H2AX Ser139 HTRF, 3 h; series mostly up to 154 µM
Summary of the method: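 Phospho-H2AX Ser139 measured by HTRF (ex 320 nm; em 665 and 620 nm) after 24 hr antibody incubation. Compounds, 15 concentrations, 0.76% DMSO, were applied to CHO-K1 cells for 3hr at 37C before lysis.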
Potency means the concentration at half of the fitted maximal effect.

Row | Structure (SMILES) | Potency | activation (H2AX phosphorylation)
1 | CC1=CCC2CC1C2(C)C (stereo unspecified) | inactive | –
2 | O=S1(=O)CC=CC1 | inactive | –
3 | FC(F)(F)c1ccc(Cl)c(Cl)c1 | inactive | –
4 | Nc1ccccc1[N+](=O)[O-] | inactive | –
5 | CC(C)CC(=O)CC(C)C | inactive | –
6 | CC(c1cc2ccccc2s1)N(O)C(N)=O (stereo unspecified) | inactive | –
7 | CN(C)CCC(c1ccc(Cl)cc1)c1ccccn1 (stereo unspecified) | inactive | –
8 | c1c[nH]cn1 | inactive | –
9 | CC(C)(C)[C@@H](O)[C@@H](Cc1ccc(Cl)cc1)n1cncn1 | inactive | –
10 | OCCOCCN1CCN(C2=Nc3ccccc3Sc3ccccc32)CC1 | inactive | –
11 | CC(O)COCC(C)O (stereo unspecified) | inactive | –
12 | c1ccc2scnc2c1 | inactive | –
13 | Cc1ccc2oc(=O)ccc2c1 | inactive | –
14 | CCc1cccc(C)c1N | inactive | –
15 | CCCCC(CC)COC(=O)CS (stereo unspecified) | inactive | –
16 | c1ccc(OCCOc2ccccc2)cc1 | inactive | –
17 | CCCCCCCCCCCCCCCO | inactive | –
18 | O=C(O)c1ccc2c(c1)C(=O)OC2=O | inactive | –

Row | Structure (SMILES) | Potency | activation (H2AX phosphorylation)
19 | COc1cc(Cc2cnc(N)nc2N)cc(OC)c1OC | inactive | –
20 | COc1ccc(Nc2ccccc2)c(C)c1 | inactive | –
21 | CCN(CC)CCCC(C)Nc1ccnc2cc(Cl)ccc12 (stereo unspecified) | – | 3.5% [at 14 µM] (inactive) and -4.76% [at 31.6 µM] (inactive)
22 | O=C(O)c1cc(C(=O)O)cc(S(=O)(=O)O)c1 | inactive | –
23 | CCCCCCCCCC | inactive | –
24 | CC(=O)CC(=O)Nc1ccccc1 | inactive | –
25 | Cc1cc(C)c(C)cc1C | inactive | –
26 | C[C@H]1C[C@@H]2[C@H]([C@@H](O)C[C@@]3(C)[C@H]2CC[C@]3(O)C(=O)CO)[C@@]2(C)C=CC(=O)C=C12 | inactive | –
27 | CCCCCCCCCCCCCCO | inactive | –
28 | COc1ccc2cc([C@H](C)C(=O)O)ccc2c1 | inactive | –
29 | C=C(C)C(=O)O[C@H]1C[C@@H]2CC[C@@]1(C)C2(C)C | 2.24 µM (active) and inactive | –
30 | Cc1ccc(S(N)(=O)=O)cc1 | inactive | –
31 | C=CCOC(=O)c1ccccc1C(=O)OCC=C | inactive | –
32 | C#C[C@]1(O)CC[C@H]2[C@@H]3CCC4=CC(=O)CC[C@@H]4[C@H]3CC[C@@]21C | 28.4 µM (active) and 19.6 µM (active) | –
33 | OCc1cccnc1 | inactive | –
34 | O=C(O)[C@H](O)[C@@H](O)[C@H](O)[C@H](O)CO | inactive | –
35 | O=S(=O)(O)c1ccc2ccccc2c1 | inactive | –
36 | CCCCC(CC)COC(=O)C(C#N)=C(c1ccccc1)c1ccccc1 (stereo unspecified) | inactive | –
